NIH3T3 tox = kills NIH 3T3 cells. NIH 3T3 viability, CellTiter-Glo ATP luminescence, 48-72 h. Potency, µM (titrated, usually from 96.7 µM), actives largely listed as inhibitors. hit rate 4.3% among 94,000; note: nearly all actives have a fitted effect of over 55% in size
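Cytotoxicity was measured by CellTiter-Glo ATP luminescence after 48 or 72 h compound exposure at 37 °C. Mouse NIH 3T3 fibroblasts were seeded at 400 cells/well and dosed by 23 nL pin transfer.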
HEK293 tox = HEK 293 cell cytotoxicity. HEK 293 viability, ATP luminescence (CellTiter-Glo), 48-72 h. Potency, µM (doses to about 115 µM), actives largely listed as inhibitors. hit rate 6.6% among 94,000. AID 1345083; note: nearly all actives have a fitted effect of over 60% in size
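HEK 293 cells at 250 cells/well were exposed to compounds by pintool transfer for 48 or 72 hr at 37 degree Celsius, 5% CO2. Viability was read as ATP-coupled luminescence with CellTiter-Glo after 10 min at room temperature.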
NPR1 antag = human Npr1 receptor antagonism. HEK293 hNpr1 GloSensor cGMP, ANP-stimulated luminescence. hit rate 1.6% among 76,000. P16066. Potency, µM (doses to about 46.3 µM), actives largely listed as inhibitors. AID 1347048; calls by dose curve; note: nearly all actives have a fitted effect of over 60% in size
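HEK293 cells stably expressing human Npr1 and cGMP GloSensor pGS-40F, loaded 2 h with 2% GloSensor reagent, given compound 30 min at room temperature. Luminescence read before and 20 min after 0.1 nM hNppA.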
Luciferase inh = Photinus pyralis luciferase inhibition | purified P. pyralis luciferase, luminescence, biochemical | Potency, µM (doses to about 115 µM), usual class: inhibitors | hit rate 2.5% among 76,000 | AID 1347043; note: nearly all actives have a fitted effect of over 65% in size
Target sequence (P08659 whole entry, looked up): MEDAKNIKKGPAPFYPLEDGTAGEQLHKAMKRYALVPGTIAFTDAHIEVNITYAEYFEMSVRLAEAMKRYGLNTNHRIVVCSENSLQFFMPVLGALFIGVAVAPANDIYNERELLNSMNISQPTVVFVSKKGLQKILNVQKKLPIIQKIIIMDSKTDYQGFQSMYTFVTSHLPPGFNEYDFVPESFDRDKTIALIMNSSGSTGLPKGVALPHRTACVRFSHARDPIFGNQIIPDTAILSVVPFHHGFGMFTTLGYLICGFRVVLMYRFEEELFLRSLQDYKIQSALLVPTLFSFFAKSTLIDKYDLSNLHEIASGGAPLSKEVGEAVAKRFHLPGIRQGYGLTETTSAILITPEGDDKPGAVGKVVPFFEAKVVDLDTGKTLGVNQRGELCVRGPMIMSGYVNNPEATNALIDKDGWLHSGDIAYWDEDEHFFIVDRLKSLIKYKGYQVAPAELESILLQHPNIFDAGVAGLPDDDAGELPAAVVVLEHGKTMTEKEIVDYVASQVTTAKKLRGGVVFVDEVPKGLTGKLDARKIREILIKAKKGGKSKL
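Purified 10nM P. pyralis luciferase with 10uM D-luciferin and 10uM ATP in 50mM Tris acetate pH 7.5, 10mM Mg acetate, 0.01% Tween-20, 0.05% BSA. qHTS titration; luminescence read by CCD imager.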
Of the large screens only hits and unclear results are named; the others gave an inactive call. Sampled rows, rich in hits. Any-hit rate of the full collection: about 11%. Unless noted, calls come from the whole dose curve; as a rule, active = well fitted curve in the direction sought with a large enough effect; inconclusive = small, poorly fitted or top-dose-only effect, or another doubt; inactive = no such curve, though single readings can be large; an effect the other way counts as inactive or inconclusive.

CC(C)N1C[C@@H](CO)[C@H](c2nc(-c3cccnc3)no2)C1	HEK293 tox inconclusive, Luciferase inh 20µM
COc1ccc(CNC(=O)[C@@H]2Cc3c[nH]c4cccc(c34)[C@H](CC(C)C)N2)cc1	NIH3T3 tox 45µM, HEK293 tox 79µM
COc1ccc(C)cc1NC(=O)N1c2ccccc2CC1c1nc(C2CC2)no1 (centres undefined)	NIH3T3 tox inconclusive
O=C(Nc1cccc(F)c1)[C@@H]1C[C@H](c2ccc(F)cc2)N([S+](=O)([O-])C2CC2)C1	NIH3T3 tox inconclusive, HEK293 tox inconclusive
C[S+](=O)([O-])N1CCCC2(C1)C(=NC1CCCC1)NC(=O)N2c1cc(F)cc(F)c1 (centres undefined)	none
COc1ccc(C(=O)Nc2ccc([C@H]3OCC(=O)N(Cc4ccc(F)cc4)[C@@H]3CO)cc2)cc1	HEK293 tox inconclusive, Luciferase inh 45µM
CN(Cc1ccc(F)cc1)C(=O)c1ccccc1	HEK293 tox inconclusive
Cc1oc2c(c1C(=O)NCCCN1CCCC1=O)CN(Cc1cccc(F)c1)CC2	HEK293 tox inconclusive, Luciferase inh inconclusive
CCCN(C)c1nccnc1OC1CCN(C(=O)c2c(F)cccc2F)C1 (centres undefined)	NIH3T3 tox inconclusive, HEK293 tox inconclusive, Luciferase inh inconclusive
O=C(Nc1ccccc1)O[C@@H]1CO[C@H]2[C@@H]1OC[C@@H]2n1nnnc1SC1CCCC1	HEK293 tox inconclusive, NPR1 antag inconclusive
CCCC(=O)Nc1ccccc1-c1cccc(NC(C)=O)c1	none
COc1ccc(-c2ccc(-c3nc(CC(C)C)no3)cn2)c2cccnc12	NIH3T3 tox inconclusive, HEK293 tox 25µM, NPR1 antag inconclusive
CN1c2cc(C(=O)N3CCN(c4cccc(Cl)c4)CC3)ccc2C(=O)N2CCCCC21 (centres undefined)	NIH3T3 tox inconclusive, HEK293 tox 44.7µM
Cn1ncc2c(C(=O)NCc3ccc(F)c(F)c3)cc(-c3cccc(F)c3)nc21	NIH3T3 tox inconclusive, HEK293 tox 40µM (no result: NPR1 antag, Luciferase inh)
COc1ccccc1Nc1cnc2ccc(-c3ccccc3OC)nn12	NIH3T3 tox inconclusive, HEK293 tox inconclusive
c1ccc(-c2ccccc2CN[C@@H]2C[C@@H]3CO[C@H](c4ccccc4)C[C@@H]3C2)cc1	NIH3T3 tox 18µM, HEK293 tox inconclusive (no result: NPR1 antag, Luciferase inh)
Cn1ncc2c(C(=O)NCC#N)cc(-c3ccc(F)cc3)nc21	NIH3T3 tox 35µM, HEK293 tox inconclusive (no result: NPR1 antag, Luciferase inh)
CCCCc1cc(C[C@@H]2C[C@H](NC(=O)c3cccc(F)c3)C2(C)C)no1	NIH3T3 tox 63.1µM, HEK293 tox 63.1µM, NPR1 antag inconclusive
Cc1ccccc1CN1CCC2(CC1)OC(=O)N(Cc1ccc(O)cc1)C2(C)c1ccccc1 (centres undefined)	NIH3T3 tox 32µM, HEK293 tox 35µM
CN(C)c1cccc(Oc2nnnn2[C@H]2CO[C@H]3[C@@H]2OC[C@@H]3NC(=S)Nc2cccc(C#N)c2)c1	NIH3T3 tox inconclusive, HEK293 tox 45µM
Cc1cccc(OCCc2noc(C3CCN(C(=O)CN4CCCCCC4)C3)n2)c1 (centres undefined)	NIH3T3 tox inconclusive, HEK293 tox inconclusive
O=C1CC(c2ccccc2)N(Cc2ccc(F)c(F)c2)CCCCCN1 (centres undefined)	NIH3T3 tox 39.8µM, HEK293 tox inconclusive
Cn1ncc2c(-c3ccc(Cl)cc3Cl)cc(C(=O)N3CCN(c4ncccn4)CC3)nc21	NIH3T3 tox 45µM, HEK293 tox 32µM (no result: NPR1 antag, Luciferase inh)
Cc1cc(F)ccc1NC(=O)C1CCN(C(=O)c2ncn3c2COC(c2ccc(F)cc2)C3)CC1 (centres undefined)	Luciferase inh inconclusive
C=CCNC(=O)[C@@H]1Cc2c[nH]c3cccc(c23)[C@H](CC(C)C)N1	NIH3T3 tox inconclusive, HEK293 tox inconclusive
CCOC(=O)[C@H]1C[C@]2(CCCCN(CCOC)C2=O)N(C(=O)COC(C)=O)[C@H]1c1ccccc1	NIH3T3 tox inconclusive (no result: NPR1 antag, Luciferase inh)
CC1(C(=O)NCc2cnccn2)CCc2cnc(NCc3ccccc3)nc21 (centres undefined)	NIH3T3 tox 50.1µM
OCc1cccc(-c2ccc3ncc(Nc4ccc(OCCN5CCCC5)cc4)n3n2)c1	NIH3T3 tox inconclusive, HEK293 tox 100µM
Cc1ccc([S+](=O)([O-])NC2CCCN(Cc3ccc(-c4cc(C)cc(C)c4)cc3)C2)cc1 (centres undefined)	NIH3T3 tox inconclusive, HEK293 tox 40µM (no result: NPR1 antag, Luciferase inh)
c1ccc(CN[C@@H]2C[C@@H]3CO[C@H](c4ccccc4)C[C@@H]3C2)cc1	HEK293 tox inconclusive (no result: NPR1 antag, Luciferase inh)
Clc1ccc(CCNc2ncncn2)c(Cl)c1	NIH3T3 tox inconclusive, HEK293 tox 40µM, NPR1 antag inconclusive
COCCCNC(=O)C1CCN(C(=O)c2nnn3c2COC(c2ccc(C)cc2)C3)CC1 (centres undefined)	Luciferase inh 40µM
CCNC(=O)N1CC(n2cc(C(=O)NCCCOC)nn2)C1	none (no result: NPR1 antag, Luciferase inh)
